Assay outcomes as filed in PubChem BioAssay.
HBB splice mod: modulators of hemoglobin beta chain splicing; HBB splicing reporter cell assay, activation; EGFP reporter with mutant IVS2-654 intron; response scale: normalised to 500 nM splice-correcting PNA; Potency, µM (top dose mostly 46.1 µM), for inactives: at the highest dose activation, usual class: activators; 0.06% of 65,000 active; AID 925; note: potency is the fitted concentration of half-maximal effect; 0% is about no effect
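HeLa cells stably expressing EGFP interrupted by mutant beta-globin intron 2 (IVS2-654), 500/well in 2% FCS. Treated with compound for 2 days at 37C. Splicing correction scored as total well GFP intensity (488 nm excitation, 500-520 nm emission); 500 nM antisense PNA served as control.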
UbGFP stabilizer: ubiquitin-GFP accumulation via proteasome inhibition; Ubiquitin-GFP reporter cells, proteasome inhibition, GFP fluorescence; response scale: untreated = 0%, 10 µM MG-132 = 100%; Potency, µM (titrated, usually from 45.9 µM), without a hit: at the top dose activation (GFP accumulation), hits mostly activators; 67,000 tested, under 10 active; AID 526; active = well fitted activation curve with a large enough effect, not every such curve was filed as active; inconclusive = small, poorly fitted or top-dose-only effect, or another doubt; inactive = no such curve, though single readings can be large or run the other way; note: potency is the fitted concentration of half-maximal effect
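U2OS cells stably expressing ubiquitin(G76V)-GFP, seeded overnight in 0.5% FBS medium, were exposed to compounds (qHTS, 46 uM to 2.9 nM) for 4 hr at 37 °C. GFP-positive cells were counted by laser cytometry (488 ex/515 em), normalized between basal and 10 uM MG-132.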
GFP derepression: derepresses silenced GFP locus in mouse C127i cells | mouse C127i GFP locus derepression, cytometry, 30 h | Potency, µM (doses to about 46.1 µM), without a hit: at the highest dose GFP derepression (activation) | 0.09% of 68,000 active; note: % of control where 0% means no effect
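Derepression screen: silenced CMV-GFP reporter in murine C127i cells, 30 h compound incubation at 37 C, washed cells imaged by laser-scanning cytometer to enumerate GFP-expressing objects of 20 to 120 um.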
Luciferase inh: blocks Photinus pyralis firefly luciferase activity; P08659; 2.2% of 72,000 active; AID 411; purified firefly luciferase, luminescence, 8 min; Potency, µM (top dose mostly 57.1 µM), inactives show at the highest dose activity change, negative = inhibition, most hits filed as inhibitors; note: potency is the fitted concentration of half-maximal effect; % is set by controls: 0 for no effect and ±100 for the full control effect; nearly all actives have a fitted effect of over 40% in size
Target sequence (P08659 whole entry, looked up): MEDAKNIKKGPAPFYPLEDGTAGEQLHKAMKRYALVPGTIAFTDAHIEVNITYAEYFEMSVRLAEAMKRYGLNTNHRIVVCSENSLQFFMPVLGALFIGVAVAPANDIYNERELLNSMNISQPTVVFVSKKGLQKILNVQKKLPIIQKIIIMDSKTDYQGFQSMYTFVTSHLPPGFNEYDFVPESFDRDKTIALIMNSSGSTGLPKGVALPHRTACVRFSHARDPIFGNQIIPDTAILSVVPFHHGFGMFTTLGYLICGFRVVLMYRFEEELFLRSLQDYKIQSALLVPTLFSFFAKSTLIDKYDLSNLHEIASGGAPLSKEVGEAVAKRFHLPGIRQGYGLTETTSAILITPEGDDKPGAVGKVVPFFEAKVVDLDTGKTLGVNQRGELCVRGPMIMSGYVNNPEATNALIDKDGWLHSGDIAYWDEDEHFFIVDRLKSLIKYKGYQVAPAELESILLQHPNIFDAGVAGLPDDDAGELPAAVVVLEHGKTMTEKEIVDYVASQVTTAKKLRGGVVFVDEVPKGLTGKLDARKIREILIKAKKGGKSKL
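Substrate buffer containing 10 uM ATP (pH 7.2 imidazole, Mg2+, KCl, detergent, BSA) is dispensed, compound pinned in, then luciferase/luciferin detector mix added. After 8 min at ambient temperature, light output is measured.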
PK Bst: modulators of Bacillus stearothermophilus pyruvate kinase; purified pyruvate kinase, luminescence ATP production; ribose 5-phosphate activator present at AC10; AID 361; Potency, µM; 1.2% of 51,000 active; in the data active = potency below about 11 µM; inconclusive = mostly about 12 µM to 25 µM;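 the screen sought inhibitors and activators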;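 note: potency is the fitted concentration of half-maximal effect; scaled between full activation by ribose 5 phosphate and full inhibition by luteolin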
* marks the source's active call; other numbers are inactive results; i = inactive; ? = inconclusive; · = no result given; ! = repeats disagree; [ ] = remark or other dose. Compounds with a hit are over-represented: about 2.6% of the library has one in this group of screens. Unless noted, calls come from the whole dose curve; as a rule, active = well fitted curve in the direction sought with a large enough effect; inconclusive = small, poorly fitted or top-dose-only effect, or another doubt; inactive = no such curve, though single readings can be large; an effect the other way counts as inactive or inconclusive.

SMILES	HBB splice mod	UbGFP stabilizer	GFP derepression	Luciferase inh	PK Bst
O=C(Nc1ccc2c(c1)nc1n2CCSC1)c1ccco1	-1%[0.369 µM]	·	-2%	6.3µM*	4.6*
COc1cc(C2=NOC(C(=O)N3CCCc4ccccc43)C2)cc(OC)c1OC (centres undefined)	3%	-5%	0%	0%	·
O=C(Nc1ccc(O)c(C(=O)O)c1)c1ccc2c(c1)C(=O)N(CC1CCCO1)C2=O (centres undefined)	4%	3%	6%	13µM*	·
CCCCCCCCC/C=C/CC1CC(=O)OC1=O (centres undefined)	-1%	·	·	·	·
CN[C@@H]1NC(=O)c2ccccc2N1Cc1ccc(F)cc1	-1%[9.22 µM]	-2%[9.17 µM]	-1%[9.22 µM]	2%[11.4 µM]	·
COCCn1c(=O)c(-c2ccc(F)cc2)nc2cnc(Nc3cccc(OC)c3)nc21	20µM*	?	3%[9.22 µM]	1%[11.4 µM]	·
Fc1ccc2nc3[nH]c4ccccc4c3nc2c1	4%[0.369 µM]	-1%	0%	6.3µM*	3.7*
O=C(OCc1c(Cl)cccc1Cl)c1cccnc1	1%	-2%	-2%	1%	9.2*
Cc1cc(N2CCN(C)CC2)nc2ccc(NC(=O)c3ccc4c(c3)OCO4)cc12	0%	-4%	4%	25µM*	·
Cc1nc2sccn2c1-c1nc(-c2cc3ccccc3o2)cs1	-1%	-4%	-1%	-14%	?
N#Cc1c(/N=C/c2ccco2)sc2c1CCC2	0%	-4%	-4%	2.5µM*	·
CC(C)(C)NC(=O)[C@@H]1CC[C@@H]2[C@@H]3CC[C@@H]4NC(=O)C=C[C@@]4(C)[C@H]3CC[C@]21C	-1%[20.6 µM]	-2%[20.5 µM]	-2%[20.6 µM]	4%[25.5 µM]	·
CSCCNC(=O)c1ccc(C(C)(C)C)cc1	-2%	0%	0%	13µM*	?
COc1ccc(C(=O)N2CCC3(CC2)CCN(c2ccccc2)CC3)cc1	2%	-4%	2%[9.22 µM]	-1%[11.4 µM]	·
CCc1ccc(O)c(N=Cc2ccccc2O)c1	0%[9.22 µM]	-7%	-7%	-2%	·
COc1cccc(C(=O)NCCn2ccc3ccccc32)c1	1%	7%	·	0%	·
COc1ccc2cc3c(N)c(C(=O)N4CCCC4)sc3nc2c1	0%	7%	0%	?	?
CN(C)Cc1ccccc1-c1cncnc1Nc1ccccc1	-1%	5%	0%[9.22 µM]	0%[2.29 µM]	·
CN1CCN(c2ccc(NC(=O)c3ccc4c(c3)OCO4)cc2)CC1	·	-3%	4%	25µM*	·
CCOC(=O)c1cnc2c(-c3ccccc3)c(C)nn2c1N	0%[57.5 µM]	-2%	-1%	1%	>57
O=C(Nc1ccc2c(c1)OCCO2)c1cncc(Br)c1	0%	3%	-1%	10µM*	i
CN=C(NC#N)Nc1ccc(C2=NNC(=O)C[C@@H]2C)cc1	1%	0%	0%	1%	·
CN(C)c1oc(-c2ccc(OCc3ccccc3)cc2)nc1C#N	10%[0.369 µM]	5%	6%	2%	2.8*
Cc1ccc(C2Nc3ccccc3-c3nc4ccccc4n32)o1 (centres undefined)	-1%	-2%	10%	13µM*	·
COC(=O)c1ccccc1NC(=O)COC(=O)c1cccnc1	·	-1%	2%	-3%	>57
SMILES	HBB splice mod	UbGFP stabilizer	GFP derepression	Luciferase inh	PK Bst
COc1ccc(-c2cc(CCCC(=O)NCc3ccccn3)no2)cc1	-1%	-3%	·	10µM*	·
CCc1cc2c(c(CC)n1)CCC(=O)N2Cc1ccc(-c2ccccc2-c2nn[nH]n2)cc1	·	-2%	-1%	16µM*	·
COc1ccc(-n2c(=O)c(-c3cccs3)nc3cnc(Nc4cccc(OC)c4)nc32)cc1	10µM*	?	3.2µM*	0%[11.4 µM]	·
COC(=O)CC(=O)CSc1nc2c(cc1C#N)CCCCC2	0%	9%	0%	13µM*	i
CCOC(=O)C1CCN(c2nc(-c3ccccc3)nc3c2oc2ccccc23)CC1	5%[57.5 µM]	-1%	0%	1%	i
CC(=O)c1n[nH]nc1NC(=O)c1ccccc1	1%	-9%	4%	0%	>57
O=C(c1ccc(Cl)s1)N1CCc2ccccc21	1%	7%	-5%	13µM*	·
CCOC(=O)Cn1nc(-c2ccc(Cl)cc2)cc1N	·	3%	0%	-6%	5.8*
O=C(NC1CCCCCCC1)C1=COCCO1	0%[57.5 µM]	-1%	2%	-9%	>57
CCCOc1ccc(-c2nnc(N)s2)cc1	·	·	5%[20.6 µM]	13µM*	?
O=C(CN1C(=O)CCC1=O)Nc1nc(-c2ccccn2)cs1	0%	16%	·	-1%	·
O=C(O)C1CCN(c2nc(-c3ccccc3)nc3c2oc2ccccc23)CC1	3%[0.369 µM]	·	-2%	1%	7.4*
CSc1ncnc2nc[nH]c12	0%	-1%	·	2%	·
Cc1ccc(N2CC(C(=O)Nc3ccccn3)CC2=O)cc1 (centres undefined)	0%	-1%	-1%	1%	>57
Cn1c(=O)c2cn(-c3ccc4c(c3)OCCO4)cc2n(C)c1=O	1%[57.5 µM]	-2%	1%	-14%	5.6*
COc1ccccc1N=c1oc2cc(O)ccc2cc1C(=O)NCC1CCCO1 (centres undefined)	·	0%	1%	-7%	2.6*
O=C(Nc1ccc(-c2cn3ccccc3n2)cc1)c1cc(Br)ccc1O	2%[9.22 µM]	-2%[9.17 µM]	0%[9.22 µM]	-2%[11.4 µM]	·
COc1cccc(-n2nnc3c(=O)n(Cc4ccccc4Cl)cnc32)c1	2%[1.84 µM]	11%	2%	-2%	6.9*
COc1cc(C(=O)Nc2ccc3c(c2)OCCO3)ccc1OC(C)C	-2%	0%	-1%	13µM*	i
C[C@@H](NC(=O)C1(N)CCCC1)C(=O)O	-1%[9.22 µM]	-6%[9.17 µM]	-2%[9.22 µM]	3%[11.4 µM]	·
Cc1ncoc1C(=O)Nc1ccc2c(c1)OCCO2	4%[1.84 µM]	4%	2%	20µM*	·
O=C(Nc1ccc2c(c1)OCCO2)c1ccc(CN2CCOCC2)cc1	·	6%	-1%	16µM*	·
O=C(OCC(=O)c1ccccc1Br)c1ccccn1	0%[57.5 µM]	7%	4%	13µM*	·
N=C(c1ccc2ccccc2c1)c1ccccc1Cc1ccccc1	1%[9.22 µM]	-3%[9.17 µM]	-2%[9.22 µM]	3%[11.4 µM]	·
Oc1ccccc1-c1nnc(COc2ccc(Cl)cc2Cl)o1	-1%	3%	·	13µM*	·
SMILES	HBB splice mod	UbGFP stabilizer	GFP derepression	Luciferase inh	PK Bst
Cc1ccc(C(=O)Nc2ccccc2C(=O)NC(CC(=O)O)C(=O)O)cc1 (centres undefined)	-1%	2%	1%	32µM*	·
COCCn1c(SCC(=O)c2ccc3c(c2)OCCO3)nnc1-c1ccco1	1%	3%	-2%	-4%	>57
Cc1ccnc(Nc2nc(-c3c(C)nc4sccn34)cs2)c1	·	-1%	4%	16µM*	11*
CCCn1c(NCc2cccc(OC)c2OC)nc2ccccc21	0%[57.5 µM]	0%	-2%	-9%	>57
O=c1cnc2cncnc2n1Cc1ccccc1Cl	7%	4%	3%[9.22 µM]	0%[11.4 µM]	·
CCOc1ccc2nc(NC(=O)C(CC)Sc3nc(C)cc(=O)[nH]3)sc2c1 (centres undefined)	5%	-1%	0%	?	·
